Laboratory results taken from PubChem BioAssay (NCATS).
Results filed as inconclusive are left out. Calls of active or inactive are those of the source. The call rests on the fitted dose curve; in most records, active means well fitted curve in the direction sought with a large enough effect; inconclusive means small, poorly fitted or top-dose-only effect, or another doubt; inactive means no such curve, though single readings can be large; an effect the other way counts as inactive or inconclusive.

Key:
[1] = target: ATP-dependent 6-phosphofructokinase (Trypanosoma brucei brucei) (UniProt O15648); assay: qHTS Assay to Find Inhibitors of T. brucei phosphofructokinase: hit validation (AID 492961);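 further: luminescence reports ADP formed as PFK phosphorylates fructose-6-phosphate with ATP; on the % scale 0 is the no-effect control and ±100 the full control effect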
Sequence of ATP-dependent 6-phosphofructokinase (Trypanosoma brucei brucei) (O15648 whole entry, looked up): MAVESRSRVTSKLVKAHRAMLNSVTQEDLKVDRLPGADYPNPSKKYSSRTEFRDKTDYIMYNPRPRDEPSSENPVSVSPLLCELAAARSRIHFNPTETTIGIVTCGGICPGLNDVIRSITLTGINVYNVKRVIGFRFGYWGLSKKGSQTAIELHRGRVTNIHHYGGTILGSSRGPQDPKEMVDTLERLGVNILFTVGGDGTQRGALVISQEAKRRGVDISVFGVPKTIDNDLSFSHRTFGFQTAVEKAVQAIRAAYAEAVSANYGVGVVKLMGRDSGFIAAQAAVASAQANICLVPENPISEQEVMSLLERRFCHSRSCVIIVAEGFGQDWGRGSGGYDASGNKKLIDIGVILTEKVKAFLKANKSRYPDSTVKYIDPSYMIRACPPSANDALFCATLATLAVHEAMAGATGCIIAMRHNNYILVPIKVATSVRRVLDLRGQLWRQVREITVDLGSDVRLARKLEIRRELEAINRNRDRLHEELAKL
Outline: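 PFK 1.25 nM, F6P 0.5 mM, ATP 0.1 mM, MgCl2 5 mM, 0.1 M TEA pH 8.0, Tween20 0.01%, BSA 0.1%; 45 min RT. ADP-Glo two-step detection, luminescence. qHTS titration; curve fitting with curve-class categorization.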

[2] = qHTS profiling for inhibitors of Plasmodium falciparum proliferation (AID 504749);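 further: 0% = DMSO vehicle and full inhibition = artemisinin control; nearly all actives have a fitted effect of over 60% in size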; conditions: P. falciparum in erythrocytes, SYBR Green DNA, 72 h, at 28.7 µM (top of the series)
Outline: (§1)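 Quantitative HTS: compounds pinned into medium, infected erythrocytes added (0.3% parasitemia, 2.5% hematocrit), 72 h culture at 37 C under 5% CO2. Saponin/Triton lysis with SYBR Green I, overnight RT, then fluorescence read.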

3D7 = assay: as above; conditions: P. falciparum in erythrocytes, SYBR Green DNA, 72 h; series mostly up to 28.7 µM
Outline: as §1

7G8 = assay: as above; conditions: P. falciparum in erythrocytes, SYBR Green DNA, 72 h; series mostly up to 28.7 µM
Outline: as §1

AS120 = assay: as above; conditions: P. falciparum in erythrocytes, SYBR Green DNA, 72 h; series mostly up to 28.7 µM
Outline: as §1

ATS189 = assay: as above; conditions: P. falciparum in erythrocytes, SYBR Green DNA, 72 h; series mostly up to 28.7 µM
Outline: as §1

CP185 = assay: as above; conditions: P. falciparum in erythrocytes, SYBR Green DNA, 72 h; series mostly up to 28.7 µM
Outline: as §1

CP191 = assay: as above; conditions: P. falciparum in erythrocytes, SYBR Green DNA, 72 h; series mostly up to 28.7 µM
Outline: as §1

CP192 = assay: as above; conditions: P. falciparum in erythrocytes, SYBR Green DNA, 72 h; series mostly up to 28.7 µM
Outline: as §1

CP194 = assay: as above; conditions: P. falciparum in erythrocytes, SYBR Green DNA, 72 h; series mostly up to 28.7 µM
Outline: as §1

CP201 = assay: as above; conditions: P. falciparum in erythrocytes, SYBR Green DNA, 72 h; series mostly up to 28.7 µM
Outline: as §1

CP203 = assay: as above; conditions: P. falciparum in erythrocytes, SYBR Green DNA, 72 h; series mostly up to 28.7 µM
Outline: as §1

CP247 = assay: as above; conditions: P. falciparum in erythrocytes, SYBR Green DNA, 72 h; series mostly up to 28.7 µM
Outline: as §1

CP286 = assay: as above; conditions: P. falciparum in erythrocytes, SYBR Green DNA, 72 h; series mostly up to 28.7 µM
Outline: as §1

CP291 = assay: as above; conditions: P. falciparum in erythrocytes, SYBR Green DNA, 72 h; series mostly up to 28.7 µM
Outline: as §1

P94_40 = assay: as above; conditions: P. falciparum in erythrocytes, SYBR Green DNA, 72 h; series mostly up to 28.7 µM
Outline: as §1

PC49 = assay: as above; conditions: P. falciparum in erythrocytes, SYBR Green DNA, 72 h; series mostly up to 28.7 µM
Outline: as §1

TAB109 = assay: as above; conditions: P. falciparum in erythrocytes, SYBR Green DNA, 72 h; series mostly up to 28.7 µM
Outline: as §1

TAB113 = assay: as above; conditions: P. falciparum in erythrocytes, SYBR Green DNA, 72 h; series mostly up to 28.7 µM
Outline: as §1

CC(c1ncncc1F)[C@](O)(Cn1cncn1)c1ccc(F)cc1F (stereo not given in full)
inactive: Potency [1] | activity, negative = inhibition ([2]; parasite line A) 7.39% | activity, negative = inhibition ([2]; parasite line B) -17.3% | Potency (3D7) | Potency (7G8) | Potency (AS120) | Potency (ATS189) | Potency (CP185) | Potency (CP191) | Potency (CP192) | Potency (CP194) | Potency (CP201) | Potency (CP203) | Potency (CP247) | Potency (CP286) | Potency (CP291) | Potency (P94_40) | Potency (PC49) | Potency (TAB109) | Potency (TAB113)

C=NC(C(=O)NC1C(=O)N2C1SC(C)(C)C2C(=O)O)c1ccccc1 (stereo not given)
inactive: Potency [1] | activity, negative = inhibition ([2]; parasite line A) 7.65% | activity, negative = inhibition ([2]; parasite line B) -6.25% | Potency (3D7) | Potency (7G8) | Potency (AS120) | Potency (ATS189) | Potency (CP185) | Potency (CP191) | Potency (CP192) | Potency (CP194) | Potency (CP201) | Potency (CP203) | Potency (CP247) | Potency (CP286) | Potency (CP291) | Potency (P94_40) | Potency (PC49) | Potency (TAB109) | Potency (TAB113)

CC[C@@H]1/C=C(\C)C[C@H](C)C[C@H](OC)[C@H]2O[C@@](O)(C(=O)C(=O)N3CCCC[C@H]3C(=O)O[C@H](/C(C)=C/[C@@H]3CC[C@H](Cl)[C@H](OC)C3)[C@H](C)[C@@H](O)CC1=O)[C@H](C)C[C@@H]2OC
inactive: Potency [1] | activity, negative = inhibition ([2]; parasite line A) 10.4% | activity, negative = inhibition ([2]; parasite line B) 3.17% | Potency (3D7) | Potency (7G8) | Potency (AS120) | Potency (ATS189) | Potency (CP185) | Potency (CP191) | Potency (CP192) | Potency (CP194) | Potency (CP201) | Potency (CP203) | Potency (CP247) | Potency (CP286) | Potency (CP291) | Potency (P94_40) | Potency (PC49) | Potency (TAB109) | Potency (TAB113)

C=CCn1c(=O)n(C2OC(CO)C(O)C2O)c2nc(N)[nH]c(=O)c21 (stereo not given)
inactive: Potency [1] | activity, negative = inhibition ([2]; parasite line A) 5.09% | activity, negative = inhibition ([2]; parasite line B) -6.68% | Potency (3D7) | Potency (7G8) | Potency (AS120) | Potency (ATS189) | Potency (CP185) | Potency (CP191) | Potency (CP192) | Potency (CP194) | Potency (CP201) | Potency (CP203) | Potency (CP247) | Potency (CP286) | Potency (CP291) | Potency (P94_40) | Potency (PC49) | Potency (TAB109) | Potency (TAB113)
